In the supplement of paper PMC8728848:
The sample as a whole holds a higher share of the strongest signals than the screen did.

What was measured:
Assay in all cases: glycan array binding signal (z-score within array); higher = stronger binding
Conditions in all cases: glycan notation: IUPAC condensed, linker removed
Fuc(a1-2)Gal(b1-3)GalNAc = target: Fuc(a1-2)Gal(b1-3)GalNAc
Procedure, shortened: (§1)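 Glycan array binding is given as a within-array Z-score, which can be read as non-binding when negative. The arrays, 3228 of them, came from the Consortium for Functional Glycomics database and were retained only where the protein sequence was available. Z-scores were averaged across arrays of the same protein sequence at different concentrations or buffers and across linkers.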

[1] = target: Fuc(a1-2)Gal(b1-3)GlcNAc(b1-2)Man(a1-3)[Fuc(a1-2)Gal(b1-3)GlcNAc(b1-2)Man(a1-6)]Man(b1-4)GlcNAc(b1-4)GlcNAc
Procedure, shortened: as §1

[2] = target: Fuc(a1-2)Gal(b1-3)GlcNAc(b1-2)Man(a1-3)[Fuc(a1-2)Gal(b1-3)GlcNAc(b1-2)Man(a1-6)]Man(b1-4)GlcNAc(b1-4)[Fuc(a1-6)]GlcNAc
Procedure, shortened: as §1

[3] = target: Fuc(a1-2)Gal(b1-3)[Fuc(a1-4)]GlcNAc(b1-2)Man(a1-3)[Fuc(a1-2)Gal(b1-3)[Fuc(a1-4)]GlcNAc(b1-2)Man(a1-6)]Man(b1-4)GlcNAc(b1-4)GlcNAc
Procedure, shortened: as §1

[4] = target: Fuc(a1-2)Gal(b1-4)Fuc(a1-3)]GlcNAc(b1-2)Man(a1-3)[Fuc(a1-2)Gal(b1-4)[Fuc(a1-3)]GlcNAc(b1-2)Man(a1-6)]Man(b1-4)GlcNAc(b1-4)GlcNAc
Procedure, shortened: as §1

[5] = target: Fuc(a1-2)Gal(b1-4)[Fuc(a1-3)]GlcNAc(b1-3)GalNAc
Procedure, shortened: as §1

[6] = target: Fuc(a1-2)[GalNAc(a1-3)]Gal(b1-3)GalNAc(b1-3)Gal(a1-4)Gal(b1-4)Glc
Procedure, shortened: as §1

[7] = target: Fuc(a1-2)[GalNAc(a1-3)]Gal(b1-4)GlcNAc(b1-3)GalNAc
Procedure, shortened: as §1

[8] = target: Fuc(a1-2)[GalNAc(a1-3)]Gal(b1-4)[Fuc(a1-3)]GlcNAc
Procedure, shortened: as §1

[9] = target: Fuc(a1-3)[Gal3S(b1-4)]GlcNAc6S
Procedure, shortened: as §1

[10] = target: Fuc(a1-3)[GalNAc(b1-4)]GlcNAc
Procedure, shortened: as §1

[11] = target: Gal(a1-3)Gal(b1-4)GlcNAc(b1-2)Man
Procedure, shortened: as §1

[12] = target: Gal(a1-3)Gal(b1-4)GlcNAc(b1-6)GalNAc
Procedure, shortened: as §1

[13] = target: Gal(a1-3)[Gal(a1-4)]Gal(b1-4)GlcNAc
Procedure, shortened: as §1

Gal(a1-6)Glc = target: Gal(a1-6)Glc
Procedure, shortened: as §1

[14] = target: Gal(b1-3)GalNAc(b1-4)[Neu5Ac(a2-3)]Gal(b1-4)Glc
Procedure, shortened: as §1

[15] = target: Gal(b1-3)GlcNAc(b1-3)Gal(b1-4)GlcNAc(b1-2)[Gal(b1-3)GlcNAc(b1-3)Gal(b1-4)GlcNAc(b1-6)]Man(a1-6)[Gal(b1-3)GlcNAc(b1-3)Gal(b1-4)GlcNAc(b1-2)Man(a1-3)]Man(b1-4)GlcNAc(b1-4)[Fuc(a1-6)]GlcNAc
Procedure, shortened: as §1

[16] = target: Gal(b1-3)GlcNAc(b1-3)GalNAc
Procedure, shortened: as §1

[17] = target: Gal(b1-3)[Fuc(a1-4)]GlcNAc(b1-3)Gal(b1-4)GlcNAc
Procedure, shortened: as §1

[18] = target: Gal(b1-4)GlcNAc(b1-2)Man(a1-3)[Gal(b1-4)GlcNAc(b1-2)Man(a1-6)]Man(b1-4)GlcNAc(b1-4)GlcNAc
Procedure, shortened: as §1

[19] = target: Gal(b1-4)GlcNAc(b1-2)Man(a1-3)[GlcNAc(b1-2)Man(a1-6)]Man(b1-4)GlcNAc(b1-4)GlcNAc
Procedure, shortened: as §1

[20] = target: Gal(b1-4)GlcNAc(b1-2)Man(a1-3)[GlcNAc(b1-4)][Gal(b1-4)GlcNAc(b1-2)Man(a1-6)]Man(b1-4)GlcNAc(b1-4)GlcNAc
Procedure, shortened: as §1

[21] = target: Gal(b1-4)GlcNAc(b1-2)[Gal(b1-4)GlcNAc(b1-4)]Man(a1-3)[GlcNAc(b1-4)][Gal(b1-4)GlcNAc(b1-2)[Gal(b1-4)GlcNAc(b1-6)]Man(a1-6)]Man(b1-4)GlcNAc(b1-4)[Fuc(a1-6)]GlcNAc
Procedure, shortened: as §1

[22] = target: Gal(b1-4)GlcNAc(b1-3)Gal(b1-4)GlcNAc(b1-2)[Gal(b1-4)GlcNAc(b1-3)Gal(b1-4)GlcNAc(b1-6)]Man(a1-6)[Gal(b1-4)GlcNAc(b1-3)Gal(b1-4)GlcNAc(b1-2)Man(a1-3)]Man(b1-4)GlcNAc(b1-4)GlcNAc
Procedure, shortened: as §1

[23] = target: Gal(b1-4)GlcNAc(b1-3)Gal(b1-4)GlcNAc(b1-2)[Gal(b1-4)GlcNAc(b1-3)Gal(b1-4)GlcNAc(b1-6)]Man(a1-6)[Gal(b1-4)GlcNAc(b1-3)Gal(b1-4)GlcNAc(b1-2)Man(a1-3)]Man(b1-4)GlcNAc(b1-4)[Fuc(a1-6)]GlcNAc
Procedure, shortened: as §1

[24] = target: Gal(b1-4)GlcNAc(b1-3)Gal(b1-4)GlcNAc(b1-3)Gal(b1-4)GlcNAc(b1-3)Gal(b1-4)GlcNAc(b1-2)Man(a1-3)[Gal(b1-4)GlcNAc(b1-3)Gal(b1-4)GlcNAc(b1-3)Gal(b1-4)GlcNAc(b1-3)Gal(b1-4)GlcNAc(b1-2)Man(a1-6)]Man(b1-4)GlcNAc(b1-4)[Fuc(a1-6)]GlcNAc
Procedure, shortened: as §1

[25] = target: Gal(b1-4)GlcNAc(b1-3)Gal(b1-4)GlcNAc(b1-3)Gal(b1-4)GlcNAc(b1-3)Gal(b1-4)GlcNAc(b1-3)Gal(b1-4)GlcNAc(b1-2)Man(a1-3)[Gal(b1-4)GlcNAc(b1-3)Gal(b1-4)GlcNAc(b1-3)Gal(b1-4)GlcNAc(b1-3)Gal(b1-4)GlcNAc(b1-3)Gal(b1-4)GlcNAc(b1-2)Man(a1-6)]Man(b1-4)GlcNAc(b1-4)GlcNAc
Procedure, shortened: as §1

B1: LlpA1 (Pseudomonas fluorescens), Q4KHC3 (protein)
chain: MGSSHHHHHHSSGLVPRGSHMAWIRYDFTDNGSSVLPARYYMAPNQYLQSPNKRFKLLFQADGNLALYDGAQLAWVADQNTPFTNVSKGNKKDPMMVFMNYGFVLDDPLRGRIWSTTPSDPTMGSREDASLRAFTQVQDDGNIVTVDTIPHWYAPNGRVFTPAVGAAMIIGGTTELVPGQFYSAGEHSLVFQGDGNLVVYGPNSSVIWATYTQNKGGVRCVMQEDGNLVIYAANNGVVWQSGTGGHPGATIRLQANGSFTIVTERPVWARFGYTPTIKPPRVFYPDHKWKTGSYTWNNVF
For B1, the “glycan array binding signal (z-score)” value (Fuc(a1-2)Gal(b1-3)GalNAc) was -0.757, the “glycan array binding signal (z-score)” value [1] was 3.75 and the “glycan array binding signal (z-score)” value [2] was -0.133. The “glycan array binding signal (z-score)” value [3] was 3.21, the “glycan array binding signal (z-score)” value [4] was 3.1 and the “glycan array binding signal (z-score)” value [5] was 2.56. The “glycan array binding signal (z-score)” value [6] was 0.171, the “glycan array binding signal (z-score)” value [7] was -0.468 and the “glycan array binding signal (z-score)” value [8] was 0.114. The “glycan array binding signal (z-score)” value [9] was -0.653, the “glycan array binding signal (z-score)” value [10] was -0.611 and the “glycan array binding signal (z-score)” value [11] was -0.521. For the same binder, the “glycan array binding signal (z-score)” value [12] was 0.065, the “glycan array binding signal (z-score)” value [13] was 2.71 and the “glycan array binding signal (z-score)” value (Gal(a1-6)Glc) was 0.047. The “glycan array binding signal (z-score)” value [14] was -0.058, the “glycan array binding signal (z-score)” value [15] was 0.631 and the “glycan array binding signal (z-score)” value [16] was -0.529. The “glycan array binding signal (z-score)” value [17] was -0.53, the “glycan array binding signal (z-score)” value [18] was -0.071 and the “glycan array binding signal (z-score)” value [19] was 0.504. The “glycan array binding signal (z-score)” value [20] was -0.797, the “glycan array binding signal (z-score)” value [21] was 2.29 and the “glycan array binding signal (z-score)” value [22] was 2.3. For the same binder, the “glycan array binding signal (z-score)” value [23] was 1.19, the “glycan array binding signal (z-score)” value [24] was 1.12 and the “glycan array binding signal (z-score)” value [25] was 2.15.
